Growth data for twelve compounds are collected here from PubChem BioAssay (NCI).

SMILES strings stand for the structures. The panel holds about 83,000 compounds, 20% with a hit somewhere; the sample as a whole holds those more often.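 In brief: 96-well plates, 48 h treatment, single concentration, percent growth endpoint.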 The source made the active and inactive calls. Rule for the calls: active = growth percent below 10; inactive = the rest.

Assay in all cases: NCI-60 one-dose screen, 48 h (100 = growth as untreated, 0 = no growth, -100 = all killed)
Holding throughout (settings): 10 µM unless noted

In test [1] the test system is SR leukemia.
Test [2] deals with RPMI-8226 leukemia.
Test [3] concerns OVCAR-8 ovarian.
Test [4] concerns OVCAR-5 ovarian.
Test [5] relates to OVCAR-4 ovarian.
The subject of test [6] is SK-OV-3 ovarian.
The subject of test [7] is IGROV1 ovarian.
Test [8] relates to OVCAR-3 ovarian.
Test [9] deals with HS 578T breast.
Test [10] deals with NCI/ADR-RES ovarian.

On to `CCOc1ccccc1NC(=O)c1cc2ccccc2cc1O`, for which the growth was 45.5% (inactive) in test [1]; 25.8% (inactive) in [2]; 52% (inactive) in [3]; 114% (inactive) in test [4]; 61% (inactive) in [5]; 81.3% (inactive) in [6]. Moreover, the growth is 60.3% (inactive) in [7], 18.2% (inactive) in [8], 51.6% (inactive) in test [9] and 28.7% (inactive) in [10].
For the compound `COc1ccc2c(c1)c(C(=O)c1nc(-c3cn(C)c4ccccc34)no1)cn2C`, the growth in test [1] is 44.7% (inactive); in test [2], 93.6% (inactive); in [3], 97.9% (inactive); in test [4], 107% (inactive); in [5], 95.8% (inactive); in test [6] it was 84.5% (inactive). The results for the growth in test [7], in [9] and in [10] were 86.5% (inactive), 88.2% (inactive) and 94.3% (inactive), respectively.
Turning to `O=C1/C(=C/c2cn(-c3ccccc3)nc2-c2ccccc2)SC(=S)N1c1ccccc1`, the growth is 108% (inactive) in test [1]; 107% (inactive) in test [2]; 104% (inactive) in [3]; 106% (inactive) in test [4]; 103% (inactive) in test [5]; 111% (inactive) in test [6]. Further, the growth in test [7] is 94.5% (inactive); in test [8] it was 109% (inactive); in [9] it was 101% (inactive); in [10], 103% (inactive).
Turning to `Cc1ccc(/C=C/c2c(C(=O)/C=C/c3ccccc3)c(C)nc3ccccc23)cc1`, the growth was 12.7% (inactive) in test [1]; -7.87% (active) in [2]; 1.99% (active) in [3]; 1.05% (active) in test [4]; 39.9% (inactive) in test [5]; 70.1% (inactive) in test [6]. Further, the growth is 11.3% (inactive) in test [7], -22% (active) in test [8], 35.6% (inactive) in test [9] and 8.38% (active) in test [10].
Consider `Cc1cccc(-c2nnc(SCC(=O)Nc3ncc(Cc4ccccc4)s3)n2N2C(=O)CSC2=S)c1`, for which the growth is 44.8% (inactive) in test [1]; 77.2% (inactive) in test [2]; 24.7% (inactive) in test [3]; 72.7% (inactive) in test [4]; -14.9% (active) in [5]; 87.2% (inactive) in [6]. In addition, the growth in test [7] was 50.5% (inactive); in [8], 50.8% (inactive); in test [9], 1.22% (active); in test [10], 80.2% (inactive).
For `Fc1ccccc1-c1cnn2cc(-c3ccccc3)cnc12`, the growth is 81.8% (inactive) in [1]; 98% (inactive) in test [2]; 94.1% (inactive) in test [3]; 109% (inactive) in test [4]; 98.5% (inactive) in test [5]; 98% (inactive) in test [6]. The growth is 88% (inactive) in test [7], 109% (inactive) in test [8], 93% (inactive) in test [9] and 95% (inactive) in [10].
`CCOC(=O)CC1CSC(c2cccc(Cl)c2)=N1` (centres undefined): the growth in [1] was 92% (inactive); in test [2], 104% (inactive); in [3], 102% (inactive); in [4], 113% (inactive); in test [5], 111% (inactive); in test [6], 103% (inactive). Further, the growth in test [7] is 113% (inactive); in test [8] it was 107% (inactive); in test [9], 102% (inactive); in [10], 96.4% (inactive).
Take `Cc1ccc(-c2nc3nc(-c4ccc(Cl)cc4)nc(N4CCCNCC4)c3o2)cc1`: the growth in test [1] is -44.9% (active); in [2] it was -48.7% (active); in [3], -58.7% (active); in test [4] it was -98.5% (active); in [5], -83.5% (active); in [6], 117% (inactive). Besides, the growth was -83.8% (active) in test [7], -95.5% (active) in test [8], -50.8% (active) in test [9] and -66.9% (active) in [10].
On to `Cn1cc(-c2nonc2-c2cn(C)c3ccc(Br)cc23)c2ccccc21`, for which the growth in test [1] is 11.1% (inactive); in test [2] it was 29.6% (inactive); in test [3], 36.8% (inactive); in [4], 58.1% (inactive); in [5] it was 55.5% (inactive); in test [6], 37.9% (inactive). Also, the growth in test [7] was 45.6% (inactive); in test [8], 3.66% (active); in test [9], -1.89% (active); in [10], 21% (inactive).
As for `Cc1cnc(C(=O)NNc2nc3sc4c(c3c(=O)[nH]2)C(C)CCC4)cn1` (centres undefined), the growth in [1] is 21.4% (inactive); in test [2] it was 29.3% (inactive); in [3], 15.3% (inactive); in test [4] it was 34.7% (inactive); in test [5] it was 22.1% (inactive); in test [6], 16.2% (inactive). Besides, the growth in test [7] is 14.5% (inactive); in test [8], 31.5% (inactive); in test [9], 46.8% (inactive); in [10] it was 11.7% (inactive).
Consider `OCCN1CCN(c2cc(-c3cccc(OC(F)(F)F)c3)nc3ccc(N4CCCC4)cc23)CC1`, for which the growth in test [1] is 3.39% (active); in [2], 43.1% (inactive); in test [3], 54.3% (inactive); in test [4] it was 69.4% (inactive); in test [5], 54.9% (inactive); in test [6] it was 74.5% (inactive). The growth in test [7] was 36.9% (inactive); in test [8] it was 46.7% (inactive); in [9], 53.9% (inactive); in test [10] it was 48.5% (inactive).
On to `COc1ccc(-c2nc(Cl)c3c(C)nn(-c4ccc(F)cc4)c3n2)cc1`, for which the growth in [1] was 103% (inactive); in test [2] it was 102% (inactive); in test [3] it was 99.2% (inactive); in [4] it was 110% (inactive); in [5], 107% (inactive); in test [6], 102% (inactive). The growth in test [7] was 109% (inactive); in test [8], 106% (inactive); in [9], 103% (inactive); in [10], 112% (inactive).
